# Measured values taken from ChEMBL document CHEMBL1961873, “Compounds: GSK PKIS; Assays: Nanosyn kinase panel” (2012).
# Several values for one entry are separate records, joined by “and”; a condition that tells them apart may be missing. Identical values can stand only once.
# How the values were obtained:
# [1] = system: Tyrosine-protein kinase ABL1 (Homo sapiens), P00519 [T315I]; settings: at 1 µM
# [2] = system: Tyrosine-protein kinase ABL1 (Homo sapiens), P00519 [Y253F]; settings: at 0.1 µM
# [3] = system: Tyrosine-protein kinase ABL1 (Homo sapiens), P00519 [Y253F]; settings: at 1 µM
# [4] = biological target: Tyrosine-protein kinase ABL1 (Homo sapiens) (UniProt P00519); settings: at 0.1 µM
# [5] = biological target: Tyrosine-protein kinase ABL1 (Homo sapiens) (UniProt P00519); settings: at 1 µM
# [6] = biological target: ALK tyrosine kinase receptor (Homo sapiens) (UniProt Q9UM73); settings: at 0.1 µM
# Chain of ALK tyrosine kinase receptor (Homo sapiens) (Q9UM73 19-1620 limits assumed): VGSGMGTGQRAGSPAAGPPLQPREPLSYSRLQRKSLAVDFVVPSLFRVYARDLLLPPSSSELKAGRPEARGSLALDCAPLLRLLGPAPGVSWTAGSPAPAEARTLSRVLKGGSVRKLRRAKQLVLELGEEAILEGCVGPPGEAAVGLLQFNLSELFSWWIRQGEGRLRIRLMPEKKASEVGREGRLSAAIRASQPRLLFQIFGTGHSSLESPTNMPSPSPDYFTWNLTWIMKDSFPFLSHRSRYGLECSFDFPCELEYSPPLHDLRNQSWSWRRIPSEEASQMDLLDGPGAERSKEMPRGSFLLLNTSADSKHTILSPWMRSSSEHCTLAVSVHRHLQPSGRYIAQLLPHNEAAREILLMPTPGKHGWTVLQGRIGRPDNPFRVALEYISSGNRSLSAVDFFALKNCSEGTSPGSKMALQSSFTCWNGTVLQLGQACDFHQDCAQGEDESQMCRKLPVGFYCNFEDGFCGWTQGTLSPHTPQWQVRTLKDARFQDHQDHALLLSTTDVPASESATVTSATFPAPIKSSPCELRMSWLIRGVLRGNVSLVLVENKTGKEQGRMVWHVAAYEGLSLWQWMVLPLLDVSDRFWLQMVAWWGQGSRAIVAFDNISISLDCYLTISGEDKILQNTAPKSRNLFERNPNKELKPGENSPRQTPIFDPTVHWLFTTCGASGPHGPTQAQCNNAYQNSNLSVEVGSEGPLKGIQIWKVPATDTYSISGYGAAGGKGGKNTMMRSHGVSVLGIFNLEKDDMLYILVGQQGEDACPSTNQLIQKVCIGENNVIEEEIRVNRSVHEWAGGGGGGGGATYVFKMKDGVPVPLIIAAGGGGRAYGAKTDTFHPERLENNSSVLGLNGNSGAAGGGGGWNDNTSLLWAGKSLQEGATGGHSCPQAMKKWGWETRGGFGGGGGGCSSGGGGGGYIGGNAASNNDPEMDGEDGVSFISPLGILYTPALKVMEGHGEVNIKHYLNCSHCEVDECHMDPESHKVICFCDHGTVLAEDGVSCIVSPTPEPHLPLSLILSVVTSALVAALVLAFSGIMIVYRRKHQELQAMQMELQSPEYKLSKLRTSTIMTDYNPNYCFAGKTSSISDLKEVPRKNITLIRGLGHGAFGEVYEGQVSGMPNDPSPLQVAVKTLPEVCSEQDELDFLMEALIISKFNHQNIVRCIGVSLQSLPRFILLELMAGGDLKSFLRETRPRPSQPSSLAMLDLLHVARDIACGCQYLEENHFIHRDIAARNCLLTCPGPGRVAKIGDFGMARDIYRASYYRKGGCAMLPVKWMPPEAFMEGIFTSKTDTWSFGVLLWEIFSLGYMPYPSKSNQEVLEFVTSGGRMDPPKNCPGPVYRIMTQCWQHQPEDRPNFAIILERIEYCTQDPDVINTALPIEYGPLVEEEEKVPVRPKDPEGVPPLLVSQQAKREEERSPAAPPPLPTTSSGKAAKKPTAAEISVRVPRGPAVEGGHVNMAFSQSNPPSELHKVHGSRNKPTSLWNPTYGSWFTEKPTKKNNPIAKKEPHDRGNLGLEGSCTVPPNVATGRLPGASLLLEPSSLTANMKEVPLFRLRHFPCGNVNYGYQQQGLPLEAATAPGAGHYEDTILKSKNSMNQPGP
# [7] = biological target: ALK tyrosine kinase receptor (Homo sapiens) (UniProt Q9UM73); settings: at 1 µM
# [8] = biological target: Tyrosine-protein kinase ABL2 (Homo sapiens) (UniProt P42684); settings: at 0.1 µM
# Chain of Tyrosine-protein kinase ABL2 (Homo sapiens) (P42684 whole entry): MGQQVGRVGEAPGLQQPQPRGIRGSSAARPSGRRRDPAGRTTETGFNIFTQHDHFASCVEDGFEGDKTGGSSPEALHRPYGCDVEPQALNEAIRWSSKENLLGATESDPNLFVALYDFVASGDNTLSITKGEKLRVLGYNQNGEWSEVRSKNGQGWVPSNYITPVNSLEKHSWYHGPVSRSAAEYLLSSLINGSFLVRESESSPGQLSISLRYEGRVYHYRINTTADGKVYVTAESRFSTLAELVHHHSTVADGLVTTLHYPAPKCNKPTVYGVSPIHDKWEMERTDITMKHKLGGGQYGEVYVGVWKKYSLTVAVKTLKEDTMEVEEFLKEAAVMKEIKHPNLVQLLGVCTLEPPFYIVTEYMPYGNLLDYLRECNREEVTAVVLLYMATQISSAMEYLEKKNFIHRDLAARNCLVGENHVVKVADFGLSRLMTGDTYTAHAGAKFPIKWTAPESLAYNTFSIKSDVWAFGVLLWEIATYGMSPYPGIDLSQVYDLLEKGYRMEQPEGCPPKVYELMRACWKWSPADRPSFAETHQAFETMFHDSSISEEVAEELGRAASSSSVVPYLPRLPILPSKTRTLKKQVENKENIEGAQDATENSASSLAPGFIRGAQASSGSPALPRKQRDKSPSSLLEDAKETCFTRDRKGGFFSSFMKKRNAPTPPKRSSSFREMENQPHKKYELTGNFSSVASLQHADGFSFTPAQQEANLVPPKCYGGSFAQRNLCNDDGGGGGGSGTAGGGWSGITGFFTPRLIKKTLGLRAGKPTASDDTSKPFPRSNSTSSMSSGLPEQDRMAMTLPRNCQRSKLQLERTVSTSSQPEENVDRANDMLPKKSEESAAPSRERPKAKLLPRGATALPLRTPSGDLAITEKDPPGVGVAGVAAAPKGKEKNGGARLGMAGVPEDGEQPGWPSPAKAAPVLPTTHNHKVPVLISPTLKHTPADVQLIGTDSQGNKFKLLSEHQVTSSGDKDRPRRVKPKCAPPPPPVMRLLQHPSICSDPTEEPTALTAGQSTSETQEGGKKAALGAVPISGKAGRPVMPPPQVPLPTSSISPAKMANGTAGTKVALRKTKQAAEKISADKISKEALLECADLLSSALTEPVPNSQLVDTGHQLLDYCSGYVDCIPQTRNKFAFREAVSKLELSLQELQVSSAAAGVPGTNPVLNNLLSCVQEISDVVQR
# [9] = biological target: Tyrosine-protein kinase ABL2 (Homo sapiens) (UniProt P42684); settings: at 1 µM
# [10] = biological target: Tyrosine-protein kinase receptor UFO (Homo sapiens) (UniProt P30530); settings: at 0.1 µM;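 note: values are mean percent inhibition of AXL from the GSK PKIS screen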
# Chain of Tyrosine-protein kinase receptor UFO (Homo sapiens) (P30530 whole entry): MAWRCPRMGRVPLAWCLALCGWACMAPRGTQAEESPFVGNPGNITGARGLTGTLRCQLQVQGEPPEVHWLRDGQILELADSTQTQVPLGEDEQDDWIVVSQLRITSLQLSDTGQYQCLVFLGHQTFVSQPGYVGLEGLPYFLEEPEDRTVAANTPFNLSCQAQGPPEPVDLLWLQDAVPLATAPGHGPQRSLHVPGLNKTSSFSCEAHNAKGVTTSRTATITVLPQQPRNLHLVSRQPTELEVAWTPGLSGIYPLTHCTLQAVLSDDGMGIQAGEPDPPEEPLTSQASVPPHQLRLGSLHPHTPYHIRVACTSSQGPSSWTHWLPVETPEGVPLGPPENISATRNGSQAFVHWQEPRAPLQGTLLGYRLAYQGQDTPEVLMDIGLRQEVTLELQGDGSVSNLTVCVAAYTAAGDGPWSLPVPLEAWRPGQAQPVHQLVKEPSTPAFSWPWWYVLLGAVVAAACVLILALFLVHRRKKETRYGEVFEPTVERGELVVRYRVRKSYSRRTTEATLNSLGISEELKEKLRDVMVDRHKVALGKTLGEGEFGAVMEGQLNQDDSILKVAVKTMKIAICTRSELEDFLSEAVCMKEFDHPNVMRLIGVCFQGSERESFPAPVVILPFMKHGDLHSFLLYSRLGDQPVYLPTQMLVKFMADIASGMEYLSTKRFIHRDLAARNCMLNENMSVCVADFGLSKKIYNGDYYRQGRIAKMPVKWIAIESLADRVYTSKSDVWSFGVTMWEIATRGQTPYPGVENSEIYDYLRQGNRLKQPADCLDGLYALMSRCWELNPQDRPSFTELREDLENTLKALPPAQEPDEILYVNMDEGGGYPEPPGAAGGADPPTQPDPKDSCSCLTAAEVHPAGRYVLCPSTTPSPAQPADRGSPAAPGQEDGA
Structure (SMILES),inhibition [1],inhibition [2],inhibition [3],inhibition [4],inhibition [5],inhibition [6],inhibition [7],inhibition [8],inhibition [9],inhibition [10]
CN1CCN(Cc2ccc(-c3cc4ncnc(Nc5ccc(OCc6cccc(F)c6)c(Cl)c5)c4s3)o2)CC1,16.3% and 19.7%,4.69% and 4.76%,12.2% and 15.9%,3.24% and 4%,9.31% and 11%,2.64% and 4.3%,8.37% and 11.1%,3.03% and 4.53%,5.38% and 10.7%,-3.61% and -5.96%
FC(F)(F)CNc1nccc(-c2cnn3ncccc23)n1,0.38%,0.37%,2.04%,1.87%,4%,2.79%,3.31%,0.3%,3.29%,-3.79%
Nc1nonc1-c1nc2cnccc2n1C1CC1,2.56% and 3.11%,3.83% and 3.92%,4.12% and 4.54%,5.16% and -2.65%,8.03% and 2.25%,2.63% and -1.89%,5.84% and 0.48%,3.44% and -2.1%,5.37% and -2.96%,-7.63% and -3.39%
Nc1ncnc2occ(-c3ccc(NC(=O)Nc4cc(C(F)(F)F)ccc4F)cc3)c12,91.1% and 85%,10.7% and 5.56%,44.9% and 29.1%,10.9% and 4.97%,58.9% and 35.7%,2.84% and -1.14%,22.8% and 12.6%,25.2% and 23.9%,64.2% and 56.4%,-3.96% and -3.19%
COc1cc(Nc2ncc(-c3ccccc3)o2)cc(OC)c1,13.2%,13.2%,50.9%,8.41%,35.4%,2.73%,4.06%,5.68%,29.4%,-6.45%
OCCCNc1nccc(-c2c(-c3ccc(F)cc3)nn3cc(C(F)(F)F)ccc23)n1,1.6%,4.75%,4.88%,6.03%,11.5%,1.23%,2.86%,3.63%,7.2%,-4.91%
O=C(O[C@H]1CN[C@H](C#Cc2cc3ncnc(Nc4ccc5c(ccn5Cc5cc(F)ccc5F)c4)c3s2)C1)N1CCOCC1,3.69%,2.24%,4.4%,3.14%,3.38%,4.15%,4.73%,1.18%,1.47%,-7.4%
Cc1cc(O)cc(C)c1/C=C/c1cncc(C(=O)OC(C)(C)C)c1,4.07%,9.34%,38.4%,5.51%,31.9%,3.06%,5.54%,8.31%,36.2%,-3.22%
CC1(C)CC(n2cnc(-c3ccc(F)cc3)c2-c2ccnc(N)n2)CC(C)(C)N1,4.98%,8%,5.3%,-0.56%,4.28%,-0.41%,1.55%,-1.89%,1.01%,-0.07%
Cc1ccc(-c2cc3c(NC(=O)C4CC4)ncnc3o2)cc1,14%,7.48%,29.1%,5.87%,30.4%,4.09%,10.7%,3.64%,2.5%,-6.86%
COc1ccccc1-c1cc(/C=C2\C(=O)Nc3ncc(Br)cc32)cc(Br)c1O,5.39%,5.65%,20%,4.63%,27.9%,2.62%,6.47%,3.44%,15.1%,-9.46%
COc1ccc(-c2nn3ncccc3c2-c2ccnc(Nc3ccc(F)c(F)c3)n2)cc1,16.6%,5.29%,17.1%,3.82%,14.7%,2.49%,8.04%,2.7%,11.9%,-1.84%
COc1cccc(-n2ncc3c(N/N=C/c4ccc(C(=O)NCCN(C)C)cc4)ncnc32)c1,95%,93.3%,94.5%,81.7%,83.1%,3.26%,8.56%,73.3%,82%,3.3%
c1ccc(-c2n[nH]cc2-c2ccnc(-c3ccc(OCCn4ccnc4)cc3)c2)nc1,7.34%,31.8%,78.8%,30.5%,68.8%,-0.73%,3.68%,5.73%,56.4%,-0.5%
CCS(=O)(=O)c1ccc(OC)c(Nc2ncc(-c3cccc(C(C)=O)c3)o2)c1,8.41%,25.4%,72.3%,13.4%,60.2%,2.32%,2.87%,13%,60.8%,-3.14%
CC(C)c1ccc(-c2cc(-c3c[nH]nc3-c3ccccn3)ccn2)cc1,0.44%,1.59%,22.1%,7.53%,45.5%,1.28%,3.08%,8.41%,16.6%,-1.3%

Structure (SMILES),inhibition [1],inhibition [2],inhibition [3],inhibition [4],inhibition [5],inhibition [6],inhibition [7],inhibition [8],inhibition [9],inhibition [10]
Fc1cccc(COc2ccc(Nc3ncncc3C#Cc3ccccc3)cc2Cl)c1,5.21%,2.86%,4.69%,4.16%,11.3%,2.52%,4.64%,3.23%,1.72%,-5.96%
Cn1c(-c2nonc2N)nc2cnccc21,1.83%,4.55%,0.38%,4%,4.6%,1.93%,3.93%,2.62%,7.75%,-6.37%
CCS(=O)(=O)c1ccc(OC)c(Nc2ncc(-c3cccc(F)c3)o2)c1,25.1%,52.5%,90.2%,39.8%,77.5%,4.12%,7.35%,32.8%,74.6%,-6.71%
NS(=O)(=O)c1ccc(N/N=C2\C(=O)Nc3ccc(C(=O)NCc4ccncc4)cc32)cc1,12.8%,4.33%,19.1%,2.78%,15.2%,1.39%,4.24%,2.79%,9.41%,-1.05%
O=C(O[C@H]1CN[C@H](C#Cc2cc3ncnc(Nc4ccc(OCc5cccc(F)c5)c(Cl)c4)c3s2)C1)N1CCOCC1,6.54%,2.93%,5.78%,1.93%,3.32%,7.04%,6.43%,0.82%,0.68%,-7.05%
COc1c(C(N)=O)cc(-c2ccc(Cl)cc2)cc1-c1ccc(S(N)(=O)=O)cc1,2.49%,2.41%,4.61%,3.19%,3.54%,5.82%,7.26%,2.13%,3.9%,-6.59%
CCN1CCC(C(=O)Nc2n[nH]c3nnc(-c4cccc(F)c4F)cc23)CC1,1.7%,-0.98%,-1.38%,0.49%,0.51%,0.15%,1.71%,1.05%,1.43%,1.6%
N#Cc1ccc2c(-c3ccnc(NC4CC4)n3)c(-c3ccc(F)cc3)nn2c1,1.49%,-0.67%,3.58%,-0.74%,6.61%,0.92%,0.32%,0.94%,5.29%,-4.43%
CCCNc1cccc(-n2ncc3c(N/N=C/c4ccncc4)ncnc32)c1,85.8%,42.4%,86.2%,24.3%,75.3%,0.42%,3.35%,11.6%,61.9%,2.01%
CC1=C(C(=O)Nc2ccc3[nH]ncc3c2)C(c2ccc(F)cc2)N=C(c2ccc(C(F)(F)F)nc2)N1 (stereo not given),2.27%,3.86%,2.79%,3.97%,10.4%,4.23%,4.29%,3.72%,8.41%,-1.91%
COc1ccc(Nc2ncc(-c3ccccc3)o2)cc1OC,18.9%,11.1%,54.3%,7.03%,58%,1.69%,4.78%,9.21%,57.1%,0.18%
CN(C)CCNC(=O)Nc1ccc(N(C)c2ccnc(Nc3ccc(CS(C)(=O)=O)cc3)n2)cc1,14.5%,7.05%,14.7%,5.68%,19.6%,3.32%,11.7%,5.95%,16.8%,-5.4%
COc1ccc2ncn(-c3cc(O[C@H](C)c4ccccc4C(F)(F)F)c(C(N)=O)s3)c2c1,0.84%,-1.93%,-0.53%,0.27%,9.42%,-0.81%,2.16%,4.37%,2.94%,0.07%
CS(=O)(=O)Nc1ccc(-c2cc(-c3ccccc3)cc(C(N)=O)c2N)cc1,0.72%,1.53%,2.93%,3.02%,7.08%,0.29%,2.13%,2.05%,7.11%,-4.02%
COC(=O)Nc1nc2cc(Oc3ccc(NC(=O)Nc4ccccc4)cc3)ccc2[nH]1,31.3%,6.49%,18.9%,5.66%,11.3%,1.19%,2.23%,9.07%,16.8%,-7.01%
